Outcome and AC50 data for 35 molecules are collected here from PubChem BioAssay (EPA / NIEHS).

As a reminder, the AC50 is the concentration at which the activity in the assay is half-maximal.

Inconclusive results are not listed. Calls of active or inactive are those of the source. Rule for the calls, unless noted: active = hit-call score of the fitted dose curve at least 0.9, where 1 is the maximum; inconclusive = response in the unintended direction; inactive = score below 0.9.

The target of experiment [1] is Nucleoli Translocation, AR (gene 367) (UniProt P10275). The experiment is described as follows: UPITT_HCI_U2OS_AR_TIF2_Nucleoli_Antagonist: University of Pittsburgh U2OS Androgen Receptor-Transcriptional Intermediary Factor 2 (AR-TIF2) Antagonism High Content Imaging Assay for Nucleoli Translocation (AID 2283997). The gist of the method:
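Measured quantity was AR-RFP fluorescence localized to nucleoli in engineered U2OS cells also bearing TIF2-GFP, acquired on automated high-content imagers. Primary testing used 20 uM compound; actives were confirmed in triplicate wells.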

The target is the same in experiment [2]. The experiment is described as follows: UPITT_HCI_U2OS_AR_TIF2_Nucleoli_Agonist: University of Pittsburgh U2OS Androgen Receptor-Transcriptional Intermediary Factor 2 (AR-TIF2) Agonism High Content Imaging Assay for Nucleoli Translocation (AID 2283998). In a few lines: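 Nucleolar translocation of AR-RFP, with TIF2-GFP coexpressed in human osteosarcoma U2OS, imaged by high-content fluorescence. Compounds tested singly at 20 uM final, confirmed in triplicate, then titrated 0.195–50 uM final; gain-of-signal relative to DMSO.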

For experiment [3], the target named is Ratio of Nucleoli Translocation and Cytoplasm, AR (gene 367) (UniProt P10275). The experiment is described as follows: UPITT_HCI_U2OS_AR_TIF2_Nucleoli_Cytoplasm_Ratio_Antagonist: University of Pittsburgh U2OS Androgen Receptor-Transcriptional Intermediary Factor 2 (AR-TIF2) Antagonism High Content Imaging Assay for Ratio of Nucleoli Translocation and Cytoplasm (AID 2283999).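 Note: antagonists lower the DHT-driven ratio of nucleolar to cytoplasmic red signal.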 In a few lines:
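U2OS cells expressing RFP-tagged human AR and GFP-tagged TIF2; compounds tested at 20 uM final (0.2% DMSO) in primary screen, 0.195–50 uM (0.5% DMSO) for concentration response. Readout: nucleolar-to-cytoplasmic red fluorescence ratio by high-content imaging, fitted relative to DHT.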

The target is the same in experiment [4]. The experiment is described as follows: UPITT_HCI_U2OS_AR_TIF2_Nucleoli_Cytoplasm_Ratio_Agonist: University of Pittsburgh U2OS Androgen Receptor-Transcriptional Intermediary Factor 2 (AR-TIF2) Agonism High Content Imaging Assay for Ratio of Nucleoli Translocation and Cytoplasm (AID 2284000).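 Note: hits raise the red nucleolar to cytoplasm ratio above vehicle.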 The gist of the method:
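Read-out first: nucleolar-to-cytoplasm ratio of red (AR-RFP) signal, quantified by high-content imaging in U2OS cells co-expressing TIF2-GFP. Activity is scored as signal increase over DMSO. Single-point screening used 20 uM final (0.2% DMSO).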

Experiment [5] can be described thus: CCTE_Simmons_MITO_basal_resp_rate: CCTE's HepG2 Seahorse XF Respirometric Screening Assay at Basal Respiratory State, Simmons Lab (AID 2284001; active = hit-call score of the fitted dose curve at least 0.9, where 1 is the maximum; inactive = score below 0.9). The settings on record: actives raise or lower the signal. The gist of the method: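 HepG2 respirometry; 7-pt titration 125 nM–100 uM final; kinetic OCR at 6 min intervals for 72 min; n=3 biological, technical singles; DMSO baseline, gain or loss fit; fenpyroximate (decrease) and 2,4-DNP (increase) controls.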

The subject of a further experiment is DIO1 (gene 1733). Briefly: CCTE_GLTED_hDIO1: CCTE's human Deiodinase 1 (DIO1) Inhibition Assay, Great Lakes Toxicology and Ecology Division (GLTED) Lab (AID 2283987).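 Note: isolated human DIO1 enzyme in a cell-free setup rather than cells; enzyme activity read as free iodide liberated from substrate via Sandell-Kolthoff colorimetry.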 The gist of the method: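 Inhibition read as reduced iodide release: after 3 h of human DIO1 with chemical, free iodide is quantified colorimetrically (Sandell-Kolthoff cerium/arsenic reaction). Triplicate plates, DMSO baseline.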

Experiment [6] in a line: CCTE_Harrill_HTTr_Apoptosis_DMEM_24hr: (Pilot) CCTE's 24-hour Apoptosis Assessment for the High-Throughput Transcriptomics (HTTr) Platform, in MCF-7 cells cultured in DMEM + 10% fetal bovine serum, Harrill Lab (AID 2283983; active = hit-call score of the fitted dose curve at least 0.9, where 1 is the maximum; inactive = score below 0.9). From the text:
This is a cell-based assay that evaluates apoptosis using high content imaging to evaluate activation of caspase-3/7 using the CellEvent Caspase 3/7 Green detection reagent in 384-well format.One of seven assay components measured from the CCTE_Harrill_HTTr_Apoptosis assay. This was part of a pilot experiment. This is a cell-based assay that evaluates apoptosis in MCF-7 cells cultured in DMEM + 10% fetal bovine serum. High content imaging is used to evaluate activation of caspase-3/7 using the CellEvent Caspase 3/7 Green detection reagent. Measurements are taken at 24 hours after chemical dosing in 384-well format.The assay component endpoint CCTE_Harrill_HTTr_Apoptosis_DMEM_24hr was analyzed with bidirectional fitting relation to DMSO as the negative control and baseline of activity. Using a type of viability reporter, gain-of-signal activity can be used to evaluate activation of caspase-3/7 using the CellEvent Caspase 3/7 Green detection reagent to understand changes in apoptosis. To generalize the intended target to other relatable targets, this assay endpoint is annotated to cell cycle, where the subfamily is apoptosis.
Chemicals were tested in MCF7 cells in an eight point dilution series with a twenty-four hour exposure duration.

A short description of experiment [7]: CCTE_Harrill_HTTr_Apoptosis_PRF_DMEM_6hr: (Pilot) CCTE's 6-hour Apoptosis Assessment for the High-Throughput Transcriptomics (HTTr) Platform, in MCF-7 cells cultured phenol red-free DMEM + 10% charcoal-stripped fetal bovine serum, Harrill Lab (AID 2283984; active = hit-call score of the fitted dose curve at least 0.9, where 1 is the maximum; inactive = score below 0.9). In a few lines: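 MCF-7 cells in phenol red-free DMEM + 10% charcoal-stripped FBS, eight-point dilution series, 6 h exposure. Caspase-3/7 activation imaged by high-content imaging with CellEvent Caspase 3/7 Green; bidirectional fit versus DMSO baseline.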

Experiment [8] is described as follows: CCTE_Harrill_HTTr_Apoptosis_PRF_DMEM_12hr: (Pilot) CCTE's 12-hour Apoptosis Assessment for the High-Throughput Transcriptomics (HTTr) Platform, in MCF-7 cells cultured in phenol red-free DMEM + 10% charcoal-stripped fetal bovine serum, Harrill Lab (AID 2283985; active = hit-call score of the fitted dose curve at least 0.9, where 1 is the maximum; inactive = score below 0.9). The gist of the method:
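MCF-7 cells in phenol red-free DMEM with 10% charcoal-stripped FBS, eight-point dilution series, 12 h exposure. Caspase-3/7 activation imaged by high content imaging with CellEvent Green reagent; bidirectional fit vs DMSO.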

A short description of experiment [9]: CCTE_Harrill_HTTr_Apoptosis_PRF_DMEM_24hr: (Pilot) CCTE's 24-hour Apoptosis Assessment for the High-Throughput Transcriptomics (HTTr) Platform, in MCF-7 cells cultured in phenol red-free DMEM + 10% charcoal-stripped fetal bovine serum, Harrill Lab (AID 2283986; active = hit-call score of the fitted dose curve at least 0.9, where 1 is the maximum; inactive = score below 0.9). The gist of the method:
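MCF-7 cells in phenol red-free DMEM with 10% charcoal-stripped FBS, exposed 24 h across an eight-point dilution series. Caspase-3/7 activation imaged with CellEvent Green by high content imaging; bidirectional fitting against DMSO.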

Sequence of Nucleoli Translocation, AR (gene 367) (P10275 whole entry, looked up): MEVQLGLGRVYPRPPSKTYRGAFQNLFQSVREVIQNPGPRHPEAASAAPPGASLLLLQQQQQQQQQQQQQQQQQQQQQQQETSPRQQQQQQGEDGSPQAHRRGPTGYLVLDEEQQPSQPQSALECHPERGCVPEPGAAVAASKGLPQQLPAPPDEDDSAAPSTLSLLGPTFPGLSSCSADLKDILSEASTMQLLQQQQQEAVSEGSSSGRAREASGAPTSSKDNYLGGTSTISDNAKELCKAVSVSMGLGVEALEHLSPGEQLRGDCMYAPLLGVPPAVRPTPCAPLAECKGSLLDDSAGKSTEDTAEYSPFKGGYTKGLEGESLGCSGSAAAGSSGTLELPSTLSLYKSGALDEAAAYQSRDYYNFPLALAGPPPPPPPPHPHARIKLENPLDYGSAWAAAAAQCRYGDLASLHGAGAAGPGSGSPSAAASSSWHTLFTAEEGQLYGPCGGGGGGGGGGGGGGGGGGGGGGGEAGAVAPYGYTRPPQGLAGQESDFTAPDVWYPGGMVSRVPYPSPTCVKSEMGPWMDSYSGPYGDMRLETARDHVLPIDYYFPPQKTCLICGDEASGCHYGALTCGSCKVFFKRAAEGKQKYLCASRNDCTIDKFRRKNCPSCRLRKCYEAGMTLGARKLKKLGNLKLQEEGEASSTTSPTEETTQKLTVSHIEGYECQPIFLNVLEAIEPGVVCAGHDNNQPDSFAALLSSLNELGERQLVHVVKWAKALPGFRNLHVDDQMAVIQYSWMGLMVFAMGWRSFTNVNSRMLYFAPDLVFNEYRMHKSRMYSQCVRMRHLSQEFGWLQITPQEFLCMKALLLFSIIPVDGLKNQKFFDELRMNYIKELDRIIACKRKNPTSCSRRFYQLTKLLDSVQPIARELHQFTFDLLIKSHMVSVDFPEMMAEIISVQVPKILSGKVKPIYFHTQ
Sequence of Ratio of Nucleoli Translocation and Cytoplasm, AR (gene 367) (P10275 whole entry, looked up): as above

As to `COc1ccc(-c2ccccc2)cc1NNC(=O)OC(C)C`, the molecule was called inactive in [1], in experiment [2], in experiment [3], in experiment [4] and in experiment [5].
With `CC(C)N1C(=O)N(c2ccccc2)CSC1=NC(C)(C)C`, the call in experiment [1], in experiment [2], in experiment [3], in experiment [4] and in experiment [5] was inactive.
Regarding `COP(=S)(OC)SCn1nnc2ccccc2c1=O`, the values for the AC50 (with DIO1 (gene 1733); in experiment [1]) were 47.3 µM (active) and 31.4 µM (active), respectively. Moreover, the molecule was classed as inactive in experiment [2] and in experiment [3].
As to `CC1(C)CCC(=Cc2ccc(Cl)cc2)C1(O)Cn1cncn1` (configuration not stated), the half-maximal activity concentration (AC50) in experiment [1] was 2.9 µM (active); in experiment [2] it was 9.87 µM (active); in experiment [4], 15.9 µM (active). The outcome in experiment [3] was inactive.
For `N#Cc1c[nH]cc1-c1cccc2c1OC(F)(F)O2`, the AC50 in experiment [5] was 77.1 µM (active).
Consider `CCCCC(O)(Cn1cncn1)c1ccc(Cl)cc1Cl` (configuration not stated), for which the AC50 is 62.7 µM (active) in experiment [1], 78.4 µM (active) in experiment [2], 77.3 µM (active) in experiment [4] and 41 µM (active) in experiment [5]. The outcome in experiment [3] was inactive.
Consider `Clc1cccc(C(Cl)(Cl)Cl)n1`, for which the molecule was called inactive in experiment [1], in [2] and in experiment [4].
As for `Cn1c(-c2ccccc2)cc(-c2ccccc2)[n+]1C`, in experiment [5], the concentration at half-maximal activity (AC50) is 41.9 µM (active).
Consider `CC(C)=CC1C(C(=O)OCc2coc(Cc3ccccc3)c2)C1(C)C` (configuration not stated), for which the molecule was called inactive in [5].
Turning to `COCC(=O)N(c1c(C)cccc1C)C(C)C(=O)OC` (configuration not stated), the AC50 in [5] is 36.2 µM (active).
Take `CCOP(=O)(OCC)Oc1nc(Cl)c(Cl)cc1Cl`: the molecule was classed as inactive in experiment [1] and in experiment [4]. In addition, the AC50 in experiment [5] was 29.6 µM (active).
In the case of `CCNP(=S)(OC)O/C(C)=C/C(=O)OC(C)C` (configuration not stated), the AC50 in experiment [5] was 37.9 µM (active).
Turning to `Nc1c(Cl)c(F)nc(OCC(=O)O)c1Cl`, the molecule was called inactive in experiment [2], in experiment [3], in experiment [4] and in experiment [5].
With `COC(=O)c1c(C(F)F)nc(C(F)(F)F)c(C2=NCCS2)c1CC(C)C`, the result in experiment [1], in [2] and in experiment [4] was inactive.
Take `CCOc1nc(F)cc2nc(S(=O)(=O)Nc3c(Cl)cccc3Cl)nn12`: in the experiment with DIO1 (gene 1733), the AC50 is 38.8 µM (active).
As to `OC(c1ccc(Cl)cc1)(c1ccc(Cl)cc1)C(Cl)(Cl)Cl`, the AC50 in the experiment on DIO1 (gene 1733) was 70.4 µM (active).
As to `CO/N=C(/C1=NOCCO1)c1ccccc1Oc1ncnc(Oc2ccccc2Cl)c1F`, in experiment [5], the AC50 is 6.74 µM (active).
Take `CCCCC(C#N)(Cn1cncn1)c1ccc(Cl)cc1` (configuration not stated): the result in [5] was inactive.
`CCOC(=O)C(C)OC(=O)c1cc(Oc2ccc(C(F)(F)F)cc2Cl)ccc1[N+](=O)[O-]` (configuration not stated): the outcome in experiment [6], in [7], in experiment [8] and in [9] was inactive.
On to `CCOP(=S)(OCC)Oc1nc(Cl)n(C(C)C)n1`, for which the AC50 in experiment [5] was 29.3 µM (active).
For `COC(=O)N(C(=O)N1CO[C@@]2(C(=O)OC)Cc3cc(Cl)ccc3C2=N1)c1ccc(OC(F)(F)F)cc1`, the result in experiment [1], in experiment [3] and in experiment [4] was inactive.
For `Cc1cnc(C2=NC(C)(C(C)C)C(=O)N2)c(C(=O)O)c1` (configuration not stated), the molecule was called inactive in experiment [1], in [2] and in [4].
On to `O=C1C2CC=CCC2C(=O)N1SC(Cl)(Cl)Cl` (configuration not stated), for which the AC50 is 53.8 µM (active) in the experiment with DIO1 (gene 1733) and 59.9 µM (active) in [5].
As for `COCC(C)N(C(=O)CCl)c1c(C)csc1C` (configuration not stated), the AC50 in experiment [5] was 55.3 µM (active).
On to `CCSC(=O)N1CCCCCC1`, for which, in [5], the outcome was inactive.
As for `CC(C)(C)C(=O)C(Oc1ccc(Cl)cc1)n1cncn1` (configuration not stated), the concentration at half-maximal activity (AC50) in experiment [5] was 40.6 µM (active).
As for `CCN(CC)C(=O)C(C)Oc1cccc2ccccc12` (configuration not stated), in experiment [5], the molecule was classed as inactive.
On to `C=CCOC(=O)C(C)(C)OC(=O)c1cc(-n2c(=O)cc(C(F)(F)F)n(C)c2=O)ccc1Cl`, for which the result in experiment [6], in [7], in experiment [8] and in experiment [9] was inactive.
`CCN(CC)c1nc(C)cc(OP(=S)(OC)OC)n1`: the result in experiment [5] was inactive.
In the case of `CCCCOCN(C(=O)CCl)c1c(CC)cccc1CC`, the AC50 is 37.9 µM (active) in the experiment with DIO1 (gene 1733), 19 µM (active) in [1] and 11 µM (active) in [3]. The result in [2] and in experiment [4] was inactive.
Regarding `CC1(C)C(C=C(Cl)Cl)C1C(=O)OC(C#N)c1cccc(Oc2ccccc2)c1` (configuration not stated), the outcome in [6], in experiment [7], in experiment [8], in experiment [9] and in [5] was inactive.
As to `COCc1cnc(C2=NC(C)(C(C)C)C(=O)N2)c(C(=O)O)c1` (configuration not stated), the outcome in [1], in [2] and in experiment [4] was inactive.
`Cc1c(COC(=O)[C@@H]2[C@H](/C=C(\Cl)C(F)(F)F)C2(C)C)cccc1-c1ccccc1`: the outcome in experiment [6], in [7], in experiment [8], in [9] and in [5] was inactive.
`Cc1ccc(N=CN(C)C=Nc2ccc(C)cc2C)c(C)c1`: the molecule was classed as inactive in [5].
With `CCOc1cc(C(C)(C)C)ccc1C1COC(c2c(F)cccc2F)=N1` (configuration not stated), the call in experiment [1] was inactive.
